# In PubChem BioAssay (Tox21):
# Inconclusive results are not listed. A number with no mark means an inactive call. Active and inactive are the calls of the source. Calls come from the whole dose curve; as a rule, active = well fitted cell-killing curve with a large enough effect in the repeat runs; inconclusive = weak or mixed curves, or effect the other way; inactive = flat fitted curve, though single readings scatter.
# Test: cAMP Responsive Elements (CRE) small molecule antagonists, cell-based qHTS assay: qHTS cell viability counter screen (AID 2060913); note: nearly all actives have a fitted effect of over 40% in size
# Details: CRE-bla HEK293T viability, CellTiter-Glo luminescence, 5 h; series mostly up to 92.4 µM; viability change, negative = cytotoxic: at the top concentration
# In short: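 Viability of NKH477-stimulated (0.25 uM final) CRE-bla HEK293T cells is measured by CellTiter-Glo luminescence following 3 hrs compound exposure at 37 C.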
# % is set by controls: 0 for no effect and ±100 for the full control effect.
SMILES,"viability change, negative = cytotoxic",Potency
OC(C#CCN1CCCC1)(c1ccccc1)c1ccccc1,0.787% [at 42.5 µM],–
CCCCCCCCC(C)=O,16.3%,–
CC[C@H](C)C(=O)O[C@H]1C[C@@H](C)C=C2C=C[C@H](C)[C@H](CC[C@@H]3C[C@@H](O)CC(=O)O3)[C@H]21,–,inactive
CCCCCCCC(=O)OCC,10.2%,–
COC(=O)c1ccccc1,2.13%,–
CCCCCCCCCCC,0.0113%,–
Cc1ccc(CCn2c3c(c4cc(Cl)ccc42)CN(C)CC3)cn1,-0.931% [at 42.5 µM],–
OC1(c2ccccc2)CCNCC1,-0.442% [at 42.5 µM],–
COC(=O)c1cc(S(N)(=O)=O)ccc1OC,0.207% [at 42.5 µM],–
CCCCC(CC)COC(=O)/C=C/c1ccc(OC)cc1 (stereo not given),–,inactive
C=CC(C)(C)C,–,inactive
Nc1ccccc1O,2.63%,–
CN1C(=O)OC(C)(C)C1=O,9.79%,–
O=C(O)c1cccc(C[C@@H]2COc3ccc(OCc4nc5cc(F)ccc5s4)cc3[C@@H]2O)c1,4.72%,–
COc1cc(/C=C/C(=O)O[C@H]2CC[C@]34C[C@]35CC[C@]3(C)[C@@H]([C@H](C)CCC=C(C)C)CC[C@@]3(C)[C@@H]5CC[C@H]4C2(C)C)ccc1O,3.89% [at 42.5 µM],–
CCN(CC)CCNC(C(=O)OCCC(C)C)c1ccccc1 (stereo not given),-0.48% [at 42.5 µM],–
CNC[C@H](O)c1ccc(O)c(O)c1,–,inactive
CCCC(O)C(O)CO (stereo not given),-0.827%,–
COc1cc(N)c(Cl)cc1C(=O)NC1CCN(Cc2ccccc2)CC1,1.34% [at 42.5 µM],–
Clc1ccc2cc3ccccc3cc2c1,18.2%,–

SMILES,"viability change, negative = cytotoxic",Potency
CC(=O)CCC(C)C,9.32%,–
CC1(C)CC(=O)CC(C)(C)N1,-5.86%,–
CC(C)C/C=C(\C=O)c1ccccc1,-22.3%,–
CCCCCCCC/C=C/CCCCCCCC1=NCCN1CCO,-4%,–
C=CCOCC(O)CS(=O)(=O)O (stereo not given),-1.06%,–
O=C(Cl)c1ccc(F)c(Cl)c1,26.6%,–
CS(=O)(=O)c1ccc([C@@H](O)[C@@H](CF)NC(=O)C(Cl)Cl)cc1,9.09% [at 42.5 µM],–
NC(=O)c1ccccc1,0.687%,–
OC1OC[C@@H](O)[C@H](O)[C@H]1O (stereo not given in full),0.407%,–
CC(=O)O[C@]1(C(C)=O)CC[C@H]2[C@@H]3C=C(C)C4=CC(=O)CC[C@]4(C)[C@H]3CC[C@@]21C,–,inactive
COc1ccc(/C=N/NC(=O)c2ccncc2)cc1OC,-1.86% [at 42.5 µM],–
CCOC(=O)C1CC(=O)C(=C(O)C2CC2)C(=O)C1 (stereo not given),-2.19%,–
CCCc1ccccc1,-0.0241%,–
O=C1OC2(c3ccc(O)cc3Oc3cc(O)ccc32)c2ccc(N=C=S)cc21,-0.472%,–
COc1ccc2cc(C=O)ccc2c1,0.28% [at 42.5 µM],–
NC(=O)CCCCC(N)=O,1.33%,–
FC(F)(F)C(F)(F)C(F)(F)C(F)(F)CCI,2.31% [at 42.5 µM],–
COc1ccccc1C=O,16.4%,–
C=CCCCCCCCCCC,–,inactive
COc1c(Br)cc(Br)c(C)c1Br,-2.94%,–
